SARS-CoV-2 infection rate data for 40 molecules are collected here from the supplement of paper PMC13380429.

Molecules are shown by their SMILES.

The experiment has as its system Vero E6 infected with SARS-CoV-2. The experiment is described as follows: SARS-CoV-2 infection rate relative to infected DMSO; higher = more infection, active = 60 or less. As to conditions: 24 h.
On to `c1ccc2c(c1)CCCc1cc(NCCN3CCOCC3)nnc1-2` (10 µM), for which the SARS-CoV-2 infection rate is 116% (inactive).
With `CC[C@H]1[C@@H](O)[C@@H]2[C@H](CC[C@]3(C)[C@@H]([C@H](C)CCOS(=O)(=O)O)CC[C@@H]23)[C@@]2(C)CC[C@@H](O)C[C@@H]12` (10 µM) the figure was 106% (inactive); with `COc1cc2c(NC3CCN(C(C)C)CC3)nc(C3CCCCC3)nc2cc1OCCCN1CCCC1` (10 µM), 22.5% (active); with `C[C@@H](O)[C@H]1C(=O)N2C(C(=O)O)=C(S[C@@H]3CN[C@H](C(=O)Nc4cccc(C(=O)O)c4)C3)[C@H](C)[C@H]12` [ertapenem] (10 µM), 106% (inactive).
With `Cc1ncc(COP(=O)([O-])[O-])c(CN(CCN(CC(=O)O)Cc2c(COP(=O)([O-])O)cnc(C)c2O)CC(=O)O)c1O.[Mn].[Na+].[Na+].[Na+]` [Mangafodipir (trisodium)] (10 µM) the figure was 120% (inactive); with `NC[C@H]1O[C@H](O[C@H]2[C@H](O)[C@@H](O[C@H]3O[C@H](CO)[C@@H](O)[C@H](N)[C@H]3O)[C@H](N)C[C@@H]2N)[C@H](N)[C@@H](O)[C@@H]1O` [bekanamycin] (10 µM), 103% (inactive); with `O=C(C1CCCCC1)N1CC(=O)N2CCc3ccccc3C2C1` (stereo not given) [praziquantel] (10 µM), 106% (inactive).
With `C[C@]12CC[C@@H]3c4ccc(O)cc4CC[C@H]3[C@@H]1CC[C@@H]2O` [estradiol] (10 µM) the figure was 116% (inactive); with `O=C(NCCN1CCOCC1)c1ccc(Cl)cc1` [moclobemide] (10 µM), 103% (inactive).
As to `CCC(CO)(C(=O)OC1CC2CCC(C1)[N+]2(C)C)c1ccccc1` (stereo not given) [troventol] (10 µM), the SARS-CoV-2 infection rate was 106% (inactive).
With `Nc1ccc(S(=O)(=O)NC(=O)c2ccccc2)cc1` [sulfabenzamide] (10 µM) the figure was 106% (inactive).
The same measure for `CN(C)C(=O)Oc1cccc([N+](C)(C)C)c1` [neostigmine] (10 µM): 112% (inactive).
With `CCNC(=O)c1noc(-c2cc(C(C)C)c(O)cc2O)c1-c1ccc(CN2CCOCC2)cc1` (0.833333 µM) the figure was 94% (inactive); with `COc1cc([C@@H]2c3cc4c(cc3[C@@H](O[C@@H]3O[C@@H]5CO[C@@H](C)O[C@H]5[C@H](O)[C@H]3O)[C@H]3COC(=O)[C@H]23)OCO4)cc(OC)c1OP(=O)(O)O` [etoposide-phosphate] (10 µM), 94.5% (inactive); with `CCCCCCCCCCCCCCCCCCN(CCCCCCCCCCCCCCCCCC)CCCN(CCO)CCO` [avridine] (10 µM), 102% (inactive).
As to `COc1ccc(C(=O)Nc2c(Cl)cncc2Cl)cc1OC1CCCC1` [piclamilast] (10 µM), the SARS-CoV-2 infection rate was 107% (inactive).
Turning to `CCN1CCN(Cc2ccc(C(=O)Nc3ccc(C)c(Oc4ccc5c(c4)CC(=O)N5)c3)cc2C(F)(F)F)CC1` (0.833333 µM), the SARS-CoV-2 infection rate is 104% (inactive).
Regarding `CCCCN1CCC(CCC(=O)c2cc(Cl)c(N)cc2OC)CC1` (10 µM), the SARS-CoV-2 infection rate is 95% (inactive).
As for `Sc1ncnc2nc[nH]c12` [mercaptopurine] (0.833333 µM), the SARS-CoV-2 infection rate was 108% (inactive).
With `c1ccc(CCNc2nc(-c3ccccc3)cs2)cc1` [fanetizole] (10 µM) the figure was 99.5% (inactive).
The same measure for `CSc1nc(-c2ccc(F)cc2)c(-c2ccnc(N[C@@H](C)c3ccccc3)c2)[nH]1` (10 µM): 107% (inactive).
With `CS(=O)(=O)Nc1ccc(-c2coc3cc(OCc4cccc(C(=O)O)c4)ccc3c2=O)cc1` (10 µM) the figure was 97% (inactive); with `O=C1NC(c2ccccc2)(c2ccccc2)C(=O)N1COP(=O)(O)O` [fosphenytoin] (10 µM), 123% (inactive).
Turning to `Cc1cc(Cn2cnc3c2C[C@@H](C(=O)O)N(C(=O)C(c2ccccc2)c2ccccc2)C3)ccc1N(C)C` (10 µM), the SARS-CoV-2 infection rate was 99% (inactive).
With `CCC(C)SSc1ncc[nH]1` (stereo not given) (10 µM) the figure was 95% (inactive); with `CC(=O)O[C@H]1C[C@@H]2CC[C@@H]3[C@H](CC[C@@]4(C)[C@H]3C[C@H]([N+]3(C)CCCCC3)[C@@H]4OC(C)=O)[C@@]2(C)C[C@@H]1[N+]1(C)CCCCC1` [pancuronium] (10 µM), 102% (inactive).
With `CC/C(=C(/c1ccc(/C=C/C(=O)O)cc1)c1ccc2[nH]ncc2c1)c1ccc(F)cc1Cl` (10 µM) the figure was 103% (inactive).
The same measure for `CNC(=O)c1cccc(NC(=O)N2CCC(Oc3ccccc3Cl)CC2)c1` (10 µM): 114% (inactive); for `O=C1C(=Cc2cccnc2)C(=O)c2ccccc21` (10 µM): 99% (inactive); for `CCN(CC)C(=O)N1CCN(C)CC1` [diethylcarbamazine] (10 µM): 104% (inactive).
For the molecule `NS(=O)(=O)c1nn2cc(-c3ccccc3)nc2s1` (10 µM), the SARS-CoV-2 infection rate was 97.5% (inactive).
For the molecule `CC(C)C(=O)Nc1ncc(-c2cc(C(F)F)nn2-c2c(Cl)cccc2Cl)s1` (10 µM), the SARS-CoV-2 infection rate was 108% (inactive).
The same measure for `O=Nc1c(-c2c(O)[nH]c3ccccc23)[nH]c2ccccc12` [indirubin-3-monoxime] (0.833333 µM): 106% (inactive); for `CCOC(=O)N[C@@H]1CC[C@@H]2[C@@H](C1)C[C@H]1C(=O)O[C@H](C)[C@H]1[C@H]2/C=C/c1ccc(-c2cccc(F)c2)cn1` [vorapaxar] (10 µM): 106% (inactive); for `CC1(C)S[C@@H]2[C@H](N3C(=O)[C@@H](c4ccccc4)NC3(C)C)C(=O)N2[C@H]1C(=O)O` [hetacillin] (10 µM): 96.5% (inactive).
With `COc1cn(-c2ccc(-n3cccn3)cc2F)nc(-c2ccnn2-c2ccccc2)c1=O` (10 µM) the figure was 112% (inactive).
The same measure for `Cc1nc(=O)c2cc(CN(C)c3ccc(C(=O)N[C@@H](CCC(=O)O)C(=O)O)s3)ccc2[nH]1` [raltitrexed] (0.833333 µM): 104% (inactive).
On to `O=C(N[C@H]1CCN(C(=O)c2cc(C(F)(F)F)cc(C(F)(F)F)c2)[C@H](Cc2ccc(Cl)cc2)C1)c1ccnc2ccccc12` (10 µM), for which the SARS-CoV-2 infection rate is 81.5% (inactive).
The same measure for `CC(C)=CCC/C(C)=C/CC/C(C)=C/C=C/C(C)=C/C(=O)O` [peretinoin] (10 µM): 108% (inactive); for `CN(C)CCn1nnnc1SCC1=C(C(=O)O)N2C(=O)[C@@H](NC(=O)Cc3csc(N)n3)[C@H]2SC1` [cefotiam] (10 µM): 100% (inactive).
